Source: PubChem BioAssay
The list is not random: actives were taken first. Their share in the collection is about 21%.
Shiga inhibitor: blocks Shiga toxin action in Vero cells | 290,000 compounds, 9.2% hits | AID 2315 | inhibition, % at 38.7 µM | Vero cells, Shiga toxin protein synthesis inhibition reporter; in the data active = inhibition mostly above about 28%, no sharp cut-off; inactive = mostly below about 43%; also: 0% is about no effect
Pf growth 48h: P. falciparum growth inhibition at 48 hours (one generation); P. falciparum luciferase growth in erythrocytes, 48 h; Potency, µM (titrated, usually from 28.7 µM), without a hit: top-dose activity change, negative = inhibition, actives largely listed as inhibitors; 310,000 compounds, 5.9% hits; AID 504832; also: potency is read from the fitted curve at half-maximal effect; % is scaled to controls: 0 for no effect and ±100 for the full control effect
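A one-generation exposure of luciferase-tagged malaria parasites in RPMI 1640/Albumax erythrocyte culture, 37 C and 5% CO2. Inhibition is inferred from decreased luminescence after adding detection reagent.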
CHX counter: counter-screen hit for Shiga toxin inhibitors, cycloheximide; cell reporter, cycloheximide protein synthesis inhibition counterscreen; max response, %; 300,000 compounds, 12% hits; AID 2314; in the data active = max response mostly above about 13%, no sharp cut-off; inactive = mostly below about 14%; also: read at 38.3 µM for the half of the compounds with a filed dose; 0% is about no effect
Pf growth 96h: P. falciparum growth inhibition at 96 hours. P. falciparum luciferase reporter growth, 96 h. Potency, µM (highest dose often 28.7 µM), inactives show at the highest dose activity change, negative = inhibition, most hits filed as inhibitors. 320,000 compounds, 6.9% hits; also: potency is read from the fitted curve at half-maximal effect; % is scaled to controls: 0 for no effect and ±100 for the full control effect
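Compounds incubated with erythrocytes infected by luciferase-expressing P. falciparum (2% hematocrit, 0.05% parasitemia final) for 96 hours, 37 C in 5% CO2. Growth inhibition scored as decreased luciferase luminescence.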
HCV inhibitor: HCV inhibition | Huh7.5.1 HCVcc-Cre infection, luciferase reporter, 44 h | Potency, µM (series often up to 41.8 µM), inactives show at the highest dose activity change, negative = inhibition, hits mostly inhibitors | 340,000 compounds, 3.4% hits | AID 651820; also: potency is read from the fitted curve at half-maximal effect; % is scaled to controls: 0 for no effect and ±100 for the full control effect
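Antiviral activity was scored by luciferase reporter output from cells infected with HCVcc-Cre (~0.5 moi) in presence of compound, 44 h infection period, cells seeded 1,000/well 4 h prior.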
AMA1 RON2 block: inhibitors of Plasmodium falciparum AMA1-RON2 interaction. AlphaScreen AMA1-biotinylated RON2 peptide binding. Potency, µM (titrated, usually from 58.2 µM), inactives show at the top dose activity change, negative = inhibition, most hits filed as inhibitors. 360,000 compounds, 0.2% hits;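 also: potency is read from the fitted curve at half-maximal effect; 0% = vehicle wells and -100% = peptide control; nearly all actives have a fitted effect of over 45% in size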
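AMA1 (3D7) with his tag at 25 nM final met compounds first, then biotinylated RON2 peptide at 25 nM; detection used donor plus acceptor beads, 10 µg/mL apiece, read by AlphaScreen after 30 min at room temperature.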
An asterisk follows results filed as active; [ ] = dose if it differs, or a comment. Unless noted, calls follow the shape of the dose curve; as a rule, active = well fitted curve in the direction sought with a large enough effect; inconclusive = small, poorly fitted or top-dose-only effect, or another doubt; inactive = no such curve, though single readings can be large; an effect the other way counts as inactive or inconclusive.

How did O=C(NCc1ccccc1)C1CCCN(C(=O)Nc2ccccc2)C1 (centres undefined) do in these assays?
Shiga inhibitor: 52.9; Pf growth 48h: 31.3%; CHX counter: 10.8*; Pf growth 96h: 33.7%; HCV inhibitor: -3.6%; AMA1 RON2 block: -2.7%

What do the screens show for `CCC(=O)N(C)C[C@@H]1Oc2ncc(Br)cc2C(=O)N([C@@H](C)CO)C[C@H]1C`?
AMA1 RON2 block: -6.4%

What do the screens show for `CCCc1cc(=O)oc2cc(C)c3c(C)coc3c12`?
Shiga inhibitor: 33.7; Pf growth 48h: 13.6%; CHX counter: -4.3; Pf growth 96h: -11.3%; HCV inhibitor: 10µM*; AMA1 RON2 block: -3.1%

How did C[C@@H]1CCCCO[C@H](CN(C)S(=O)(=O)c2ccc(F)cc2)[C@@H](C)CN([C@H](C)CO)C(=O)c2cc(NC(=O)Nc3ccc(C(F)(F)F)cc3)ccc2O1 do in these assays?
AMA1 RON2 block: -6.2%

What do the screens show for `CSc1cccc(NC(=O)c2ccc(Cl)nc2)c1`?
Shiga inhibitor: 61.1*; Pf growth 48h: inconclusive; CHX counter: 40.2*; Pf growth 96h: inconclusive; HCV inhibitor: -0.3%; AMA1 RON2 block: 12.6%

What do the screens show for `COCC(C)NC(=O)c1ccc2nc(-c3ccccc3)c(-c3ccccc3)nc2c1` (centres undefined)?
Shiga inhibitor: 19.5; Pf growth 48h: 10.8%; CHX counter: 5.7; Pf growth 96h: -0.2%; HCV inhibitor: inconclusive; AMA1 RON2 block: -16.7%

How did COc1ccc([N+](=O)[O-])cc1N/C(=N/S(=O)(=O)c1ccccc1)c1ccccc1 do in these assays?
Shiga inhibitor: 16.7; Pf growth 48h: -28.2%; CHX counter: 0.8; Pf growth 96h: -1.1%; HCV inhibitor: -13.9%; AMA1 RON2 block: -25.6%

What do the screens show for `COc1ccccc1CCc1nnc(CCC(=O)NCCC2CCCCO2)o1` (centres undefined)?
AMA1 RON2 block: -0.4%

How did c1ccc(Cc2cc(-c3ccccc3)on2)cc1 do in these assays?
Shiga inhibitor: 90.4*; Pf growth 48h: 241.5%; CHX counter: 36.5*; Pf growth 96h: 175.1%; HCV inhibitor: inconclusive; AMA1 RON2 block: 76.9%

Results for Cc1nn(-c2ccccc2)c(N)c1Sc1cccc([N+](=O)[O-])c1 ?
Shiga inhibitor: 2.0; Pf growth 48h: inconclusive; CHX counter: 10.7; Pf growth 96h: 5.3%; HCV inhibitor: inconclusive; AMA1 RON2 block: -11.5%

Results for O=C(/C=C/c1ccco1)Nc1cccc(S(=O)(=O)N2CCOCC2)c1 ?
Shiga inhibitor: 12.9; Pf growth 48h: 15.4%; CHX counter: 2.2; Pf growth 96h: inconclusive; HCV inhibitor: -27.3%; AMA1 RON2 block: -1.6%[2.32 µM]

Results for O=C(Cn1nnc(-c2ccc(OCc3ccccc3F)cc2)n1)N1CCOCC1 ?
Shiga inhibitor: active; Pf growth 48h: 92.3%; CHX counter: 20.6*; HCV inhibitor: 17.1%; AMA1 RON2 block: -22.9%

What do the screens show for `Cc1ccc(C)c(OCc2cc(C(=O)N3CC[C@@H]4CCCC[C@H]4C3)no2)c1`?
Shiga inhibitor: 104.6*; Pf growth 48h: 8.9%; CHX counter: 33.0*; Pf growth 96h: -24.6%; HCV inhibitor: 0.8%; AMA1 RON2 block: -13.9%

How did CCOc1ccc(NC(=O)C2CCN(S(C)(=O)=O)CC2)cc1 do in these assays?
Pf growth 48h: -5.4%; CHX counter: -2.8; Pf growth 96h: 11.7µM*; HCV inhibitor: -3.6%; AMA1 RON2 block: 22.2%

How did CC1CCCN(C(=O)c2ccc(S(=O)(=O)N3CCC(c4nc5ccccc5s4)CC3)cc2)C1 (centres undefined) do in these assays?
HCV inhibitor: 10µM*; AMA1 RON2 block: 3.6%

Results for COCc1ccc(C(=O)N2CCCC(N(C)CCc3ccc(OC)c(OC)c3)C2)s1 (centres undefined) ?
Shiga inhibitor: -41.3; Pf growth 48h: -5.7%; CHX counter: -1.1; Pf growth 96h: inconclusive; HCV inhibitor: 10.7%; AMA1 RON2 block: 23.2%

Results for Cc1cc(C)n2c(NCc3ccccc3)c(-c3cc4ccccc4o3)nc2n1 ?
AMA1 RON2 block: 4.1%

What do the screens show for `NC(=S)NN=C1CCCCCCCCCC1`?
HCV inhibitor: 11.2µM*; AMA1 RON2 block: 18.6%

How did CC(C)Cc1ccc(C(=O)NCCOc2ccccc2)o1 do in these assays?
Shiga inhibitor: 80.1*; Pf growth 48h: 201.7%; CHX counter: 28.7*; Pf growth 96h: 36.5%; HCV inhibitor: 5.6%; AMA1 RON2 block: -3.6%

How did CC(=O)Nc1cccc(C(=O)Nc2cccc3ncccc23)c1 do in these assays?
Shiga inhibitor: -5.8; Pf growth 48h: 35.1%; CHX counter: -3.4; Pf growth 96h: 70.3%; HCV inhibitor: -29.0%; AMA1 RON2 block: 7.6%

How did Cc1ccc(NC(=O)c2sc(N)nc2C)cc1 do in these assays?
Shiga inhibitor: 53.9*; Pf growth 48h: 106.4%; CHX counter: 36.8*; Pf growth 96h: 192.2%; HCV inhibitor: 15.5%; AMA1 RON2 block: -10.1%

What do the screens show for `Cc1ccc(/C(O)=C/C(=O)C(=O)NC23CC4CC(CC(C4)C2)C3)cc1`?
Shiga inhibitor: 1.1; Pf growth 48h: 4.1%; CHX counter: -2.8; Pf growth 96h: 0.0%; HCV inhibitor: -18.7%; AMA1 RON2 block: 25.8%

Results for COCCNC(=O)C1(C)CCN(C(=O)c2ccc(SC(F)(F)F)cc2)C1 (centres undefined) ?
AMA1 RON2 block: 7.2%

What do the screens show for `C/C(=N\Nc1ccccn1)c1ccc2c(c1)OCO2`?
Shiga inhibitor: 71.7*; Pf growth 48h: 141.9%; CHX counter: 44.1*; Pf growth 96h: 73.0%; HCV inhibitor: -27.5%; AMA1 RON2 block: 6.1%

What do the screens show for `Cc1ccccc1NC(=S)NC(=O)/C=C/c1ccco1`?
Shiga inhibitor: 13.0; Pf growth 48h: 6.5%; CHX counter: 17.4; Pf growth 96h: 56.5%; HCV inhibitor: -2.6%; AMA1 RON2 block: 22.7%

Results for O=C(CSc1cn(CCNC(=O)c2ccccc2)c2ccccc12)NCc1ccco1 ?
Shiga inhibitor: 52.7*; CHX counter: 36.1*; Pf growth 96h: inconclusive; HCV inhibitor: -22.4%; AMA1 RON2 block: 1.8%
